Sm TGR block = inhibitors of Schistosoma mansoni thioredoxin glutathione reductase; purified TGR, DTNB reduction, TNB absorbance 405 nm; Potency, µM (doses to about 114 µM), without a hit: at the highest dose activity change, negative = inhibition, usual class: inhibitors; actives 3% (n = 360,000); further: potency means the concentration at half of the fitted maximal effect; on the % scale 0 is the no-effect control and ±100 the full control effect; nearly all actives have a fitted effect of over 60% in size
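Kinetic colorimetric format: TGR-catalysed, NADPH-driven DTNB reduction monitored via TNB absorbance. Enzyme dispensed at 20 nM; compound exposure 15 min at room temperature before reaction start.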
Pf growth 48h = inhibits P. falciparum growth in the first generation, 48 h. P. falciparum luciferase growth in erythrocytes, 48 h. AID 504832. Potency, µM (top dose mostly 28.7 µM), inactives show top-dose activity change, negative = inhibition, actives largely listed as inhibitors. actives 5.9% (n = 310,000); further: potency means the concentration at half of the fitted maximal effect; on the % scale 0 is the no-effect control and ±100 the full control effect
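In quantitative HTS format, infected erythrocytes bearing luciferase-reporter parasites were treated for a single generation at 37 C. Luminescence after adding detection reagent served as the growth measure.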
AMA1-RON2 inh = inhibitors of Plasmodium falciparum AMA1-RON2 interaction; actives 0.2% (n = 360,000); AID 720542; Potency, µM (series often up to 58.2 µM), for the others: at the highest dose activity change, negative = inhibition, actives largely listed as inhibitors; AlphaScreen AMA1-biotinylated RON2 peptide binding;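 further: potency means the concentration at half of the fitted maximal effect; 0% = vehicle wells and -100% = peptide control; nearly all actives have a fitted effect of over 45% in size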
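AMA1 (3D7) with his tag at 25 nM final met compounds first, then biotinylated RON2 peptide at 25 nM; detection used donor plus acceptor beads, 10 µg/mL apiece, read by AlphaScreen after 30 min at room temperature.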
NS1 inh = influenza NS1 inhibition | actives 0.4% (n = 270,000) | AID 2326 | Potency, µM (titrated, usually from 46.1 µM), without a hit: at the highest dose activity, positive = more growth; calls by dose curve; further: potency means the concentration at half of the fitted maximal effect; actives are rising curves; nearly all actives have a fitted effect of over 50% in size
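A cell-based growth assay was used: compounds that relieve NS1-induced slow growth of budding yeast raise OD600. Assay medium was yeast nitrogen base with ammonium sulphate and -URA supplement, pH 6.0, with 2% galactose.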
Pf growth 96h = P. falciparum growth inhibition at 96 hour, primary screen for plastid delayed-death inhibitors | P. falciparum luciferase reporter growth, 96 h | AID 504834 | actives 6.9% (n = 320,000) | Potency, µM (top dose mostly 28.7 µM), for the others: at the top dose activity change, negative = inhibition, actives largely listed as inhibitors; further: potency means the concentration at half of the fitted maximal effect; on the % scale 0 is the no-effect control and ±100 the full control effect
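Delayed-death screen, second-generation endpoint: infected erythrocytes, 2% hematocrit, 0.05% parasitemia final; 96 hours at 37 C, 5% CO2; luciferase detection reagent; luminescence decrease equals reduced growth.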
NS1 inh valid = influenza NS1 function inhibition validation; shares compounds with NS1 inh; influenza NS1 function cell assay, 15-point titration; activity change, negative = inhibition, % at 32.9 µM; 1,400 tested, under 10 active; calls by dose curve; further: 0% is about no effect
Starred values were filed as active, the others as inactive; ? = inconclusive; / = no result given; [ ] = dose if it differs, or a comment. An excerpt weighted towards active compounds, which were near 11% of everything screened. Unless noted, the call rests on the fitted dose curve; in most records, active means well fitted curve in the direction sought with a large enough effect; inconclusive means small, poorly fitted or top-dose-only effect, or another doubt; inactive means no such curve, though single readings can be large; an effect the other way counts as inactive or inconclusive.

SMILES	Sm TGR block	Pf growth 48h	AMA1-RON2 inh	NS1 inh	Pf growth 96h	NS1 inh valid
CN(N=O)c1ccc(O)c(O)c1	/	/	/	5µM*	/	21
CC1Oc2ccccc2N(CC(=O)N2CCCCC2)C1=O (stereo not given)	9%	?	5%	10µM*	32%	9
O=C(OCc1cn([C@@H]2CN(C(=O)c3cccs3)[C@@H](c3ccc(Cl)cc3)C[C@H]2O)nn1)c1ccccc1	/	/	-6%	/	/	/
CCN(CC)C(=O)CSC1=Nc2ccccc2C2=NC(c3ccccc3)C(=O)N12 (stereo not given)	-6%	/	0%	2.8µM*	/	-1
O=C(COc1ccc(Cl)cc1)NNC(=S)NCc1ccccc1	6%	?	108%	5.6µM*	27%	?
COC(=O)C1=Nc2ccccc2/C1=C\c1c(O)n(-c2ccc(Br)cc2)c(=O)[nH]c1=O	?	14%	8%[11.6 µM]	10µM*	8%	-35
Cc1n[nH]c(C)c1S(=O)(=O)N(CC(=O)NCc1ccccc1Cl)c1ccc(C(C)C)cc1	1%	/	/	/	/	/
COc1cccc(C(C)NC(=O)Nc2cccc(C(F)(F)F)c2)c1 (stereo not given)	3%	?	-11%	?	53%	?
COC(=O)c1cc(Cl)c(NC(=O)/C=C/c2ccc(Cl)cc2Cl)cc1OC	9%	36%	-8%	?	60%	/
COc1ccc(Br)cc1C1CC(=O)N2CN(Cc3ccccc3)CSC2=C1C#N (stereo not given)	0%	/	1%	11µM*	20%	-16
Cn1cccc1/C=N/N1CCN(c2ccccn2)CC1	?	45%	-4%	?	25%	-22
C#CCOCCOCCOCCNc1nc(N2CCN(C(=O)Cn3cc(CCCCN)nn3)CC2)nc(N2CCN(C(=O)[C@H](C(C)C)n3cc(CCO)nn3)CC2)n1	-2%	12%	-4%	-20%	0%	/
CCOc1ccc2nc(SCC(=O)N3c4ccccc4Sc4ccccc43)c(C#N)cc2c1	1%	10µM*	4%	5%	?	/
CCC(C)(C)n1nnnc1C(c1cc2cc(OC)c(OC)cc2[nH]c1=O)N1CCc2ccccc21 (stereo not given)	0%	1µM*	-8%	14µM*	?	?
CCCN1CCC(=O)N([C@H](CN=[N+]=[N-])Cc2ccccc2)CC1	-24%	5%	3%	-5%	?	/
CCN(CC(=O)Nc1ccc(NC(C)=O)cc1)C(=O)/C=C/c1c(C)nn(-c2ccc(F)cc2)c1C	-16%	?	27%	-5%	?	/
CN1CCCN(Cc2ccc(Cl)cc2Cl)CC1	7%	/	-19%	-2%	-26%	/
Cc1nc2cc(Nc3ccncc3)ccc2s1	3%	-16%[5.75 µM]	-3%	/	?	/
CCCn1c(SCC(=O)NNC(=O)c2ccccc2)nnc1-c1cccnc1	-14%	10%	11%	?	32%	2
CC(CC(=O)NCc1ccc(Cl)cc1)CC1=NS(=O)(=O)c2ccccc2N1 (stereo not given)	1%	/	/	/	/	/
O=C(NCc1ccco1)C1CCN(C(=O)c2ccc(Cl)cc2)CC1	-11%	-26%	-7%	/	?	/
C(=N\Nc1nc2ccccc2[nH]1)/c1ccc2c(c1)OCCO2	4%	?	35%	-32%	?	/
O=C1Nc2cc(C(=O)NCCCN3CCOCC3)ccc2S/C1=C/c1cccc(Cl)c1	-3%	?	3%	2%	3%	/
CCc1ccc(NC(=O)C(C)OC(=O)c2cccc(S(=O)(=O)N3CCc4ccccc4C3)c2)cc1 (stereo not given)	-5%	3%	-15%	14µM*	-39%	-19
COC(=O)CN1C(=O)N/C(=C/c2ccccc2OC)C1=O	-5%	-6%	10%	/	20%	/
SMILES	Sm TGR block	Pf growth 48h	AMA1-RON2 inh	NS1 inh	Pf growth 96h	NS1 inh valid
CN(C)CCNc1nc(Oc2ccccc2)c2sccc2n1	/	/	1%	/	/	/
C[C@]12C=CC(=O)C=C1CCC1C2=CC[C@]2(C)[C@@H](C(=O)CN3CCN(c4cc(N5CCCC5)nc(N5CCCC5)n4)CC3)CC[C@@H]12 (stereo not given in full)	/	/	/	35µM*	/	?
COC(=O)c1ccc(CS(=O)(=O)c2ccccc2C)o1	-25%	-27%	-4%	1µM*	120%	21
COc1ccc(-c2ccc(-c3nc4c(c(=O)[nH]c(=O)n4Cc4ccccc4)n3C)o2)c([N+](=O)[O-])c1	-24%	?	-6%	3.5µM*	?	-11
Cc1occc1C(=O)NCc1ccc2c(c1)OCO2	-15%	5%	-3%	7%	0%	/
O=C(NCc1ccccc1)c1cccc(OCC(=O)N2CCN(C(=O)c3ccco3)CC2)c1	-47%	-26%	-18%	?	/	11
CCCC(CCC)C(=O)OC1C[C@H]2CC[C@@H](C1)[N+]2(C)C (stereo not given in full)	12%	12µM*	-8%	?	4.3µM*	12
COCCCN1C2=C(C(=O)CC(C)(C)C2)C(c2ccc(O)c(OC)c2)C2=C1CC(C)(C)CC2=O	-62%	?	5%	17%	-8%	/
CCN1CCN(Cc2ccc(NC(=O)c3cc(NC(=O)c4cncc(-c5ccc(C#N)cc5)c4)cc(OC)c3)cc2C(F)(F)F)CC1	5%	0.47µM*	?	-8%	0.1µM*	/
CCc1nc2ccccc2n2c(-c3ccc(C)cc3)c3c(=O)n(C)c(=O)n(C)c3c12	-4%	/	/	/	/	/
CCCCN1C2=NCCCN2c2cc(C)c(C)cc21	11%	13µM*	-2%	-9%	13µM*	/
Cc1oc(-c2ccccc2F)nc1CS(=O)CC(=O)NCc1cccs1 (stereo not given)	-30%	/	9%	11µM*	1%	30
Cc1c(C(=O)Nc2cccc(Cl)c2)oc2ccc(S(=O)(=O)N3CCC4(CC3)OCCO4)cc12	1%	0%	-1%	11µM*	12%	-19
Cc1cn2c(=O)cc(COc3ccc(C(C)(C)C)cc3)nc2s1	1%	/	/	/	/	/
CCCn1nc(C(=O)NNC(=O)c2ccc(C)c(C)c2)c2ccccc2c1=O	/	/	61%	/	/	/
O=C(/C=C/NCc1cccnc1)c1ccc(Br)cc1	/	/	-15%	/	/	/
O=C(O)C1CCN(S(=O)(=O)c2cccc3nsnc23)CC1	10%	29%	0%	-6%	?	/
CCC1(c2ccccc2)CN(C)C1=O (stereo not given)	/	/	5%	/	/	/
O=C(NC1CCC(O)CC1)c1ccc(-c2ccc([N+](=O)[O-])cc2)o1 (stereo not given)	1.4µM*	20%	3%	12%	16%	/
Cc1ccc(C(=O)NCc2cccnc2)cc1S(=O)(=O)N1CCCCCC1	1%	?	7%	10%	?	/
